The whole screen tested about 5,500 compounds, of which about 2,000 (36%) were called active. Inconclusive results (about 18%) are left out. Cut-off read from the data, not from the text of the source: active = normalized growth mostly below about 0.91 (no sharp cut-off); inconclusive = no clear call, values can overlap the other calls; inactive = mostly above about 0.92. The list shows a part of the results.
Test: chemical genetic growth profiling, strain panel (AID 1159580);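 note: tested at 20 µM; growth read once vehicle control cultures reached saturation at 30 °C; 1 = growth at the plate median or of vehicle wells; lower values mean less growth of the strain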
Conditions: growth OD
[1] = S. cerevisiae deletion strains, locus YAL013W, strain DEP1, hits give low values
[2] = S. cerevisiae deletion strains, locus YAL040C, strain CLN3, hits give low values
[3] = S. cerevisiae deletion strains, locus YCL061C, strain MRC1 (second series), hits give low values
[4] = S. cerevisiae deletion strains, locus YDR363W, strain ESC2, hits give low values
[5] = S. cerevisiae deletion strains, locus YER002W, strain NOP16, hits give low values
[6] = S. cerevisiae deletion strains, locus YGR229C, strain SMI1, hits give low values
[7] = S. cerevisiae deletion strains, locus YMR307W, strain GAS1, hits give low values
[8] = S. cerevisiae deletion strains, locus YNL175C, strain NOP13, hits give low values
[9] = S. cerevisiae deletion strains, locus YNL197C, strain WHI3, hits give low values
[10] = S. cerevisiae deletion strains, locus YNL224C, strain SQS1, hits give low values
[11] = S. cerevisiae deletion strains, locus YOR083W, strain WHI5 (second series), hits give low values
[12] = S. cerevisiae deletion strains, locus YPL055C, strain LGE1, hits give low values
[13] = S. cerevisiae deletion strains, locus YPL241C, strain CIN2, hits give low values
[14] = S. cerevisiae deletion strains, locus YDR150W, strain NUM1, hits give low values
[15] = S. cerevisiae deletion strains, locus YHR030C, strain SLT2, hits give low values
[16] = S. cerevisiae deletion strains, locus YJR075W, strain HOC1, hits give low values
[17] = S. cerevisiae deletion strains, locus YNL322C, strain KRE1, hits give low values
[18] = S. cerevisiae deletion strains, locus YNL128W, strain TEP1, hits give low values
[19] = S. cerevisiae deletion strains, locus YHR079C, strain IRE1, hits give low values
[20] = S. cerevisiae deletion strains, locus YJL095W, strain BCK1, hits give low values
[21] = S. cerevisiae deletion strains, locus YJR066W, strain TOR1, hits give low values
[22] = S. cerevisiae deletion strains, locus YLR113W, strain HOG1, hits give low values
[23] = S. cerevisiae deletion strains, locus YNL183C, strain NPR1, hits give low values
[24] = S. cerevisiae deletion strains, locus YOR231W, strain MKK1, hits give low values
[25] = S. cerevisiae deletion strains, locus YPL256C, strain CLN2, hits give low values

Measured: normalized growth

CCOC(=O)c1cnc2c(cnn2CC)c1NN=C(C)C
active: [3] 0.943 | [6] 0.76 | [7] 0.856 | [11] 0.844
inactive: [1] 0.918 | [2] 1.01 | [4] 0.918 | [5] 0.959 | S. cerevisiae deletion strains, locus YNL153C, strain GIM3, hits give low values 0.909 | [8] 0.961 | [9] 0.976 | [10] 0.97 | [12] 0.966 | [13] 0.964

CCOC(=O)c1cnc2cc(C)nn2c1C
inactive: [1] 0.994 | S. cerevisiae deletion strains, locus YBR229C, strain ROT2, hits give low values 0.994 | S. cerevisiae deletion strains, locus YCL061C, strain MRC1, hits give low values 0.999 | S. cerevisiae deletion strains, locus YDL101C, strain DUN1, hits give low values 0.997 | [14] 0.964 | S. cerevisiae deletion strains, locus YEL061C, strain CIN8, hits give low values 0.997 | S. cerevisiae deletion strains, locus YGR078C, strain PAC10, hits give low values 1 | [6] 0.983 | [15] 0.986 | S. cerevisiae deletion strains, locus YHR087W, strain rtc3, hits give low values 1.01 | S. cerevisiae deletion strains, locus YJL187C, strain SWE1, hits give low values 1.01 | S. cerevisiae deletion strains, locus YJR043C, strain POL32, hits give low values 1.01 | [16] 0.998 | S. cerevisiae deletion strains, locus YKL190W, strain CNB1, hits give low values 0.992 | S. cerevisiae deletion strains, locus YLR039C, strain RIC1, hits give low values 0.987 | S. cerevisiae deletion strains, locus YLR058C, strain SHM2 (second series), hits give low values 1 | S. cerevisiae deletion strains, locus YLR085C, strain ARP6, hits give low values 0.944 | S. cerevisiae deletion strains, locus YLR262C, strain YPT6, hits give low values 0.99 | S. cerevisiae deletion strains, locus YML094W, strain GIM5, hits give low values 0.953 | S. cerevisiae deletion strains, locus YMR219W, strain ESC1, hits give low values 0.991 | S. cerevisiae deletion strains, locus YMR263W, strain SAP30, hits give low values 1 | S. cerevisiae deletion strains, locus YNL298W, strain CLA4 (second series), hits give low values 0.996 | [17] 0.994 | S. cerevisiae deletion strains, locus YNR030W, strain Alg12, hits give low values 0.981 | S. cerevisiae deletion strains, locus YOL006C, strain TOP1, hits give low values 0.965 | [12] 0.909 | [13] 0.956 | S. cerevisiae deletion strains, locus YPR135W, strain CTF4, hits give low values 1.01 | S. cerevisiae strains, strain wild type, hits give low values 0.991

CCCCNc1c(C(=O)OCC)c(C)nc2c1cnn2CC
active: [11] 0.845
inactive: [2] 0.933 | [3] 0.998 | [14] 0.999 | [4] 1.01 | [5] 0.998 | [6] 1.01 | [16] 1.01 | [7] 0.998 | [18] 0.959 | [8] 0.941 | [9] 0.947 | [10] 0.951 | [17] 1 | [12] 1.01 | [13] 0.993

CC[N+](C)(CC)CCOC(=O)C(O)(c1ccccc1)C1CCCCC1 (stereo not drawn)
inactive: [15] 0.989 | [19] 1 | [20] 0.982 | [21] 0.901 | [22] 1.03 | [23] 0.913 | [24] 0.988 | [25] 0.989

CCN(CC)CC#CCOC(=O)C(O)(c1ccccc1)C1CCCCC1 (stereo not drawn)
inactive: [1] 1 | [2] 1 | [3] 1 | [14] 1 | [4] 1.01 | [5] 1.06 | [15] 0.985 | [19] 0.996 | [20] 1.05 | [21] 0.927 | [22] 1.04 | [8] 1.06 | [23] 0.96 | [9] 1.05 | [10] 1.02 | [11] 0.998 | [24] 0.989 | [12] 1 | [13] 1 | [25] 1
active: [18] 1.11 [resistant]

— PubChem BioAssay AID1159580 (chemical genetic matrix, 2015)
